Source: PubChem (Broad Institute)
Only some compounds are listed: those with a hit (about 3.1% of all), similar ones and a draw of the others.
EWS-Fli inh: inhibitors of EWS/Fli oncoprotein transcriptional activity | inhibition, % at 12.6 µM | A673 NR0B1-luciferase reporter, viability-normalised | hit rate 0.67% among 350,000;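 active means mean inhibition of at least 50% after viability correction, with every replicate also passing that limit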;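 further: firefly luciferase signal divided by Alamar Blue viability fluorescence both relative to DMSO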
PAX8 reporter: lowers PAX8-driven luciferase in RMG-I cells; RMG-I TPO-luciferase reporter, SteadyGlo, 24 h; inhibition, % at 12.6 µM; hit rate 1.2% among 360,000;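 active means mean replicate inhibition at least 60% with every replicate also reaching 60%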;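 further: luciferase light reporting Pax8 driven TPO promoter activity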
C2C12 statin: suppression of simvastatin myotoxicity; C2C12 myotubes + simvastatin, ATP luminescence, 48 h; scaled: DMSO 0, geranylgeraniol control 100; rescue of ATP level, % at 7.49 µM; hit rate 0.78% among 330,000; AID 602340;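 active means mean ATP rescue above about 67%, or every replicate alone reaching that limit, limit read from the data, passing the limit was not always enough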;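 further: myotubes were challenged with 10 µM simvastatin during compound exposure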
miR-122 sensor: inhibitors of miR-122 in Huh7 cells | Huh7 miR-122 Renilla luciferase sensor, 48 h; neutral wells = 0, positive control = 100 | activation (reporter increase), % at 12.5 µM | hit rate 0.3% among 340,000 | AID 602342;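 active means mean replicate activation score at least 90 and every replicate individually at or above 90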;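 further: higher luciferase means less miR-122 activity so hits act as miR-122 inhibitors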
Env fusion inh: HIV envelope-mediated fusion inhibition; inhibition, % at 12.3 µM; hit rate 1.1% among 360,000; HeLa-JRFL Env/CEM21 cell fusion, luciferase;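 active means mean replicate inhibition score of at least 50 and every replicate individually at or above 50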
INS-1E GSIS act: primary screen for activators of insulin secretion dependent on glucose, INS-1E cells, GLuc reporter luminescence. hit rate 0.61% among 370,000. activation, % at 16.6 µM. INS-1E GLuc reporter insulin secretion, 2-3 h;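 active means lowest replicate activation of at least 40%, so every replicate reaches that level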
A number is an active result; – = inactive; ? = inconclusive; · = not tested or not shown; [ ] = another dose, or the depositor's remark.

SMILES	EWS-Fli inh	PAX8 reporter	C2C12 statin	miR-122 sensor	Env fusion inh	INS-1E GSIS act
CN1CCN(C(=O)c2cccc(-c3cnc4cnc(-c5ccccc5Oc5ccccc5)cn34)c2)CC1	–	–	–	–	–	42
C[C@@H]1CCCCO[C@@H](CN(C)S(=O)(=O)c2ccc(F)cc2)[C@@H](C)CN([C@@H](C)CO)C(=O)c2cc(NS(=O)(=O)c3ccc(Cl)cc3)ccc2O1	–	–	·	–	–	–
C[C@@H]1CCCCO[C@@H](CN(C)Cc2ccc(Cl)c(Cl)c2)[C@@H](C)CN([C@@H](C)CO)C(=O)c2cc(NS(=O)(=O)c3ccccc3)ccc2O1	–	68	·	–	–	–
O=C(C1CCCCC1)N1CC2(C1)[C@H](c1ccccc1)[C@H](CO)N2Cc1ccccc1F	–	–	·	·	·	–
C[C@H](CO)N1C[C@H](C)[C@@H](CN(C)CC2CC2)Oc2c(NC(=O)Nc3cccc4ccccc34)cccc2C1=O	–	–	–	–	–	·
C[C@H](CO)N1C[C@H](C)[C@H](CN(C)Cc2ccc(Cl)c(Cl)c2)Oc2ccc(NC(=O)Nc3ccc4c(c3)OCO4)cc2CC1=O	–	–	–	–	–	–
C[C@@H]1CCCCO[C@@H](CN(C)C(=O)Nc2ccc(C(F)(F)F)cc2)[C@H](C)CN([C@@H](C)CO)C(=O)c2cc(NS(C)(=O)=O)ccc2O1	–	–	·	–	–	–
COc1ccc(C(=O)/C=C/C(=O)N(CC(=O)NC2CCCCC2)Cc2ccccc2OC)c(O)c1	?	–	·	·	–	–
O=C(C1CC1)N1C[C@H]2[C@@H](c3ccccc31)[C@@H](CO)N2C(=O)c1ccccn1	–	–	–	–	·	–
CC(Oc1ccc(F)cc1)C(=O)Nc1nc(-c2ccccn2)cs1 (configuration not stated)	–	69	–	–	–	–
CC(=O)N1CCN(c2ccc(NC(=O)c3ccc([N+](=O)[O-])o3)cc2Cl)CC1	–	102	–	–	–	–
CCN1CCN(CCOc2ccc(Cl)cc2)CC1	–	–	–	–	–	–
C[C@H](CO)N1C[C@H](C)[C@@H](CN(C)C(=O)Nc2cccc3ccccc23)Oc2ccc(NC(=O)Nc3ccc4c(c3)OCO4)cc2CC1=O	–	74	–	–	–	–
COc1ccc(CCNC(=O)COC(=O)Cn2cnc3ccccc32)cc1OC	–	–	·	·	–	57
COc1ccc(NC(C)=O)cc1NC(=O)C1CCCN1C(=O)c1cccs1 (configuration not stated)	–	–	·	·	64	–
C=CC[C@@]1(C(=O)N2CCCCC2)N=C(c2ccc(OCCCO)cc2)O[C@@H]1c1ccccc1	–	–	·	·	–	·
COc1ccc(-c2ccc3c(c2)[C@@H]2[C@@H](CCN2C(=O)c2ccc4c(c2)OCO4)[C@H](CO)N3C)cc1	–	–	–	–	·	–
Brc1ccc2nc(-c3ccc(CN4CCC(c5nc6ccccc6[nH]5)CC4)cc3)c(-c3ccccc3)nc2c1	–	101	·	·	–	–
O=C(c1ccc(C(=O)N2CCOCC2)s1)N1CCOCC1	·	–	–	–	–	·
C[C@H](CO)N1C[C@H](C)[C@H](CN(C)C(=O)NC2CCCCC2)OCCCC[C@H](C)Oc2ccc(NC(=O)Nc3cccc4ccccc34)cc2C1=O	–	–	137	–	–	–
C[C@@H]1CCCCO[C@@H](CN(C)Cc2ccccc2)[C@@H](C)CN([C@@H](C)CO)C(=O)c2cc(NC(=O)Nc3ccc(C(F)(F)F)cc3)ccc2O1	–	–	·	–	–	–
C[C@H]1CN([C@@H](C)CO)C(=O)c2cc(NC(=O)Nc3ccccc3)ccc2O[C@@H]1CN(C)CC1CCCCC1	–	–	–	–	·	–
N#Cc1ccc(-c2nnnn2-c2ccc3c(c2)OCO3)cc1	·	·	107	–	·	·
O=S(=O)(Nc1ccc2c(c1)OCCO2)c1ccc(F)c(F)c1	–	–	–	–	–	–
